Reference: PubChem BioAssay
Values without a mark were called inactive. Entries that show only a call come without a potency. For part of these data: Potency and affinity values are given separately. The source made the active and inactive calls. Unless noted, no rule for the calls is given here.

Columns and labels:
[1] = antimalarial activity against Dd2 strain (AID 2302;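 active = growth inhibition above 50% at the single 2 µM test dose, taken to imply half-maximal potency below 2 µM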); details: P. falciparum Dd2 in RBCs, LDH growth readout, 72 h; at 2 µM; active compounds read high
[2] = human hepatoma cell viability loss – ATP luminescence, cytotoxicity control for P. falciparum antimalarial project, primary screen (AID 2303;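 active = inhibition above 50%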); details: HepG2 viability, 24-48 h, at 10 µM, active compounds read high
[3] = biological target: L-lactate dehydrogenase (Plasmodium falciparum (isolate CDC / Honduras)) (UniProt Q27743); assay: PfLDH activity inhibition – cell lysate, 3D7 strain, counter-screen for P. falciparum growth inhibition project (AID 2304); details: P. falciparum 3D7 crude extract, LDH APAD/NBT absorbance; at 2 µM; active compounds read high
[4] = inhibition of 3D7 malaria parasite growth – strain 3D7 (AID 2306); details: P. falciparum 3D7 erythrocytic growth, LDH absorbance, 72 h; at 2 µM; active compounds read high
[5] = biological target: Calcium-dependent protein kinase 1 (Plasmodium falciparum (isolate 3D7)) (UniProt P62344); assay: PfCDPK1 kinase inhibitors, biochemical, TCAMS library (AID 1159585; cut-off not given, nearly all actives have IC50 up to about 0.98 µM;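 also: inhibitors leave more ATP so luminescence rises with inhibition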); details: recombinant PfCDPK1, Kinase-Glo ATP depletion luminescence
[6] = biological target: Plasmodium falciparum protein kinase 6 (PK6, PF3D7_1337100) (UniProt Q8IDW1); assay: PfPK6 kinase inhibitors, biochemical, TCAMS library (AID 1159586); details: recombinant PfPK6, Kinase-Glo ATP depletion luminescence
[7] = biological target: Protein kinase 7 (PK7), Plasmodium falciparum 3D7 (PF3D7_0213400) (UniProt Q7YTF7); assay: inhibition of Plasmodium PK7 catalytic activity – biochemical, TCAMS antimalarial set, Kinase-Glo luminescence (AID 1159587); details: recombinant PfPK7, Kinase-Glo ATP depletion luminescence
[8] = biological target: Calcium-dependent protein kinase 4 (Plasmodium falciparum (isolate 3D7)) (UniProt Q8IBS5); assay: PfCDPK4 kinase inhibitors, biochemical, TCAMS library (AID 1159588; cut-off not given, nearly all actives have IC50 up to about 0.91 µM); details: recombinant PfCDPK4, Kinase-Glo ATP depletion luminescence
Sequence of Calcium-dependent protein kinase 4 (Plasmodium falciparum (isolate 3D7)) (Q8IBS5 whole entry, looked up): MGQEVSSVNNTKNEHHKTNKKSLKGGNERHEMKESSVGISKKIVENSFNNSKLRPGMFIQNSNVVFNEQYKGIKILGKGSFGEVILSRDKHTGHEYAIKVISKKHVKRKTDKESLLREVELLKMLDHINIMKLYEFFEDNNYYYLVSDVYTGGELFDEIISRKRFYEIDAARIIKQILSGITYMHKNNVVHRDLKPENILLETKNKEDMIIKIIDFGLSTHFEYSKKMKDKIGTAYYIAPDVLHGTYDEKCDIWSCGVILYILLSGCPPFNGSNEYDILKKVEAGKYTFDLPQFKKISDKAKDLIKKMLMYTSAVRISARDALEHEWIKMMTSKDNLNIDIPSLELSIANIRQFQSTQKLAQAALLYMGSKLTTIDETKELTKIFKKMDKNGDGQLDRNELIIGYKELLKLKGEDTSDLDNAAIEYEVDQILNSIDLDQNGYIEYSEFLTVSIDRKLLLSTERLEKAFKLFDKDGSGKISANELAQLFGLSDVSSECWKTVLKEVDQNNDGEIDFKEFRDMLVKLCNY

Sequence of L-lactate dehydrogenase (Plasmodium falciparum (isolate CDC / Honduras)) (Q27743 whole entry, looked up): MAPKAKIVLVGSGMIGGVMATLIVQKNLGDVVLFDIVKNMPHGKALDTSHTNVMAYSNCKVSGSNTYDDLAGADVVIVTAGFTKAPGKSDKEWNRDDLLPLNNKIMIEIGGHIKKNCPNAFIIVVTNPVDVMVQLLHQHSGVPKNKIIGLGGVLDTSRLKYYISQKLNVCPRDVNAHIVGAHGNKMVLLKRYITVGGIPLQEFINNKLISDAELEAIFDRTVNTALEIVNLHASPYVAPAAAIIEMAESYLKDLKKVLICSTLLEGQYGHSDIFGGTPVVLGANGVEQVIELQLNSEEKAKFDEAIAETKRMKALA
Sequence of Protein kinase 7 (PK7), Plasmodium falciparum 3D7 (PF3D7_0213400) (Q7YTF7 1-343): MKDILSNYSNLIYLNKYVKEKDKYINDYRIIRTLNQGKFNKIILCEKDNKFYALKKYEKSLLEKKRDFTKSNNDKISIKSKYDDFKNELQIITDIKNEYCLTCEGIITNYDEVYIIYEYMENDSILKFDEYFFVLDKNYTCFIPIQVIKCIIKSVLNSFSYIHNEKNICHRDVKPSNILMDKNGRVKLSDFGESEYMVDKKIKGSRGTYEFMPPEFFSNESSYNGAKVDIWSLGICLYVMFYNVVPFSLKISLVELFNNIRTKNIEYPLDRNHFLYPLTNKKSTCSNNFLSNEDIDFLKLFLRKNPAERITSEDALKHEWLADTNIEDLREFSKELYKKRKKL
Sequence of Calcium-dependent protein kinase 1 (Plasmodium falciparum (isolate 3D7)) (P62344 whole entry, looked up): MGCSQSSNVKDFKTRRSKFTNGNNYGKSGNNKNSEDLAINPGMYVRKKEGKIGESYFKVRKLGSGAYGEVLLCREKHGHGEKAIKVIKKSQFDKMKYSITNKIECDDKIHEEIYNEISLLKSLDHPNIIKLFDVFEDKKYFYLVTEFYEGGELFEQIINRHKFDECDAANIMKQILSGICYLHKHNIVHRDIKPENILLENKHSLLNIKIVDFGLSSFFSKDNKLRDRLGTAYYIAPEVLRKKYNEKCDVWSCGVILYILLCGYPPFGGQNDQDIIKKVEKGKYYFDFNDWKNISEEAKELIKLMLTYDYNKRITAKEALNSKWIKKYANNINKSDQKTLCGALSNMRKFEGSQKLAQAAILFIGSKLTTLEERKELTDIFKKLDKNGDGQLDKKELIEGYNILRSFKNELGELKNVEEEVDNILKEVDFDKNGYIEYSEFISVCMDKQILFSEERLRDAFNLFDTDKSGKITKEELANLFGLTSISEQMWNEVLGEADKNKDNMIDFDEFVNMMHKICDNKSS
Sequence of Plasmodium falciparum protein kinase 6 (PK6, PF3D7_1337100) (Q8IDW1 1-305): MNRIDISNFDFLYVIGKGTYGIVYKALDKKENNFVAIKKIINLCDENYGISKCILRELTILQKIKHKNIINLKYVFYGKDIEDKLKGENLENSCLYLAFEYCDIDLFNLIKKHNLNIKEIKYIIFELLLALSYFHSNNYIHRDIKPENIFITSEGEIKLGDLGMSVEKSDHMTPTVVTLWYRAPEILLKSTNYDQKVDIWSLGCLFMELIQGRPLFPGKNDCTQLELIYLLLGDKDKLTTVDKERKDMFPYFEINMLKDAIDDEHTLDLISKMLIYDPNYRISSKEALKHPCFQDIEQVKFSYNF

Row | SMILES | growth inhibition [1] | inhibition [2] | inhibition [3] [%] | growth inhibition [4] | outcome [5] | outcome [6] | outcome [7] | outcome [8]
1 | O=C(Nc1cccc(-c2nn3ccccc3c2-c2ccnc(Nc3cccc(F)c3)n2)c1)c1c(F)ccc(F)c1Cl | 38% | 41% | 5 | 93% (active) | inactive | inactive | inactive | inactive
2 | COc1ccccc1C1CCN(C2CCC(NC(=O)c3cc4cc(C(C)C)ccc4[nH]3)CC2)CC1 (centres undefined) | 98% (active) | 100% (active) | -4 | 101% (active) | inactive | inactive | inactive | inactive
3 | Cc1cc2nc(-c3ccc(C(=O)NC4CCN(Cc5ccccc5)CC4)cc3)[nH]c2cc1C | 99% (active) | -6% | -5 | 93% (active) | inactive | inactive | inactive | inactive
